Experimental data as given in the supplement of paper PMC12350171.
Structures can show the parent of a compound that is named as a salt. A number with no mark means an inactive call.

Assays:
Settings in all cases: 20 µM
[1] = system: Salmonella enterica typhimurium; experiment: growth AUC normalised to DMSO control (fraction of control); higher = less growth inhibition, active = hit call of the paper
Procedure, shortened: (§1)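 For the AUC endpoint, growth curves were integrated by the trapezoidal rule up to the exponential-to-stationary transition and normalised to DMSO controls on the same plate. The curves came from OD578 readings taken hourly for 24 h, in three biological replicates. Pathogens had been passaged anaerobically twice and inoculated at an OD578 of 0.01 into pre-reduced mGAM plates carrying 20 μM compound and 1% DMSO, sealed with breathable membranes. Medium for Haemophilus parainfluenzae also contained hemin and NAD.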

[2] = system: Shigella flexneri; experiment: as above
Procedure, shortened: as §1

[3] = system: Vibrio cholerae; experiment: as above
Procedure, shortened: as §1

[4] = system: Yersinia pseudotuberculosis; experiment: as above
Procedure, shortened: as §1

[5] = system: P. vulgatus RND KO; experiment: growth AUC normalised to DMSO control (median) (fraction of control); higher = less growth inhibition, active = hit call of the paper
Procedure, shortened: (§2)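 Anaerobic growth was tracked hourly at OD578 for 24 h in 96-well plates of mGAM seeded at OD578 0.01 with each approved-drug library compound at 20 μM and 1% DMSO. Strains had first been passaged twice overnight without oxygen. Three biological replicates were run. The reported median is the area under the curve, calculated by the trapezoidal rule on curves truncated at entry into stationary phase and normalised to vehicle wells on the same plate.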

[6] = system: P. vulgatus WT; experiment: as above
Procedure, shortened: as §2

[7] = system: S. enterica typhimurium WT; experiment: as above
Procedure, shortened: as §2

[8] = system: S. enterica typhimurium tolC KO; experiment: as above
Procedure, shortened: as §2
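Throughout, for growth AUC normalised to DMSO control (median): active when median AUC fell below 0.1.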

Row | Compound | growth AUC normalised to DMSO control [1] | growth AUC normalised to DMSO control [2] | growth AUC normalised to DMSO control [3] | growth AUC normalised to DMSO control [4] | growth AUC normalised to DMSO control [5] | growth AUC normalised to DMSO control [6] | growth AUC normalised to DMSO control [7] | growth AUC normalised to DMSO control [8]
1 | CCCCNc1ccc(C(=O)OCCN(C)C)cc1 [Tetracaine hydrochloride] | 1.01 | 1.01 | 1.01 | 1 | 1.04 | 1.07 | 0.999 | 0.993
2 | CC(C)NCC(O)c1ccc(O)c(O)c1 (single isomer, unassigned; (-)) [(-) Isoproterenol hydrochloride] | 1.01 | 1.03 | 1.05 | 1.02 | 0.979 | 0.967 | 1 | 0.992
3 | Cc1cc2cc3c(C)cc(=O)oc3c(C)c2o1 [Trioxsalen] | 0.994 | 1.03 | 0.996 | 0.995 | 1.03 | 1.02 | 0.996 | 0.955
4 | COC(=O)Nc1nc2cc(C(=O)c3ccccc3)ccc2[nH]1 [Mebendazole] | 0.975 | 0.975 | 0.951 | 0.996 | 0.998 | 0.991 | 0.998 | 0.989
5 | COc1cc(C)c(/C=C/C(C)=C/C=C/C(C)=C/C(=O)O)c(C)c1C [Acitretin] | 0.995 | 1.02 | 0.985 | 0.99 | 0.944 | 0.956 | 1 | 0.998
6 | CCOCCn1c(N2CCCN(C)CC2)nc2ccccc21 [Emedastine difumarate] | 0.995 | 0.997 | 0.992 | 0.996 | 1.03 | 1.05 | 1 | 0.989
7 | Cc1cc(C2CCCCC2)n(O)c(=O)c1 [Ciclopirox ethanolamine] | 1.01 | 0.997 | 0.969 | 0.995 | 1.02 | 0.999 | 1.02 | 0.952
8 | Cn1ccnc1S [Methimazole] | 1.01 | 1.02 | 1.02 | 1.01 | 0.996 | 1.01 | 1 | 0.988
9 | CC1COc2c(N3CCN(C)CC3)c(F)cc3c(=O)c(C(=O)O)cn1c23 (stereo not given) [Ofloxacin] | 0.00746 (active) | 0.0235 (active) | 0.031 (active) | 0.0386 (active) | 0.0133 (active) | 0.0136 (active) | 0.0106 (active) | 0.00311 (active)
10 | CN(C)CCCSC(=N)N [Dimaprit dihydrochloride] | 0.991 | 1 | 0.986 | 1 | 0.99 | 0.999 | 1 | 1.01
11 | Cc1nnc(SCC2=C(C(=O)O)N3C(=O)[C@@H](NC(=O)Cn4cnnn4)[C@H]3SC2)s1 [Cefazolin sodium salt] | 0.00502 (active) | 0.0191 (active) | 0.126 (active) | 0.0805 (active) | 0.0126 (active) | 0.0107 (active) | 0.00709 (active) | 0.00476 (active)
12 | C[C@]12CC[C@H]3C(=CCc4cc(O)ccc43)[C@@H]1CCC2=O [Equilin] | 1.01 | 0.993 | 0.99 | 1.01 | 0.993 | 0.991 | 1 | 0.95
13 | COC1=C(OC)C(=O)C(CCCCCCCCCCO)=C(C)C1=O [Idebenone] | 1.02 | 1.01 | 0.989 | 1.02 | 0.913 | 0.95 | 1.01 | 0.972
14 | COc1cc(N)c(Cl)cc1C(=O)NC1CCN(Cc2ccccc2)CC1 [Clebopride maleate] | 0.996 | 0.998 | 0.995 | 1 | 0.987 | 0.999 | 0.998 | 1
15 | CC(C)Cc1ccc([C@H](C)C(=O)O)cc1 [(S,+) Ibuprofen] | 1.01 | 0.968 | 0.95 | 0.983 | 0.989 | 0.982 | 0.994 | 1
16 | Cc1ccc(-c2cc(C(F)(F)F)nn2-c2ccc(S(N)(=O)=O)cc2)cc1 [Celecoxib] | 1.01 | 1.02 | 0.851 (active) | 1.03 | 0.728 | 0.771 | 1.01 | 0.852
17 | Nc1ncnc2c1ncn2C1OC(COP(=O)(O)O)C(O)C1O (stereo not given) [Adenosine 5'-monophosphate monohydrate] | 0.999 | 0.986 | 0.981 | 1 | 0.977 | 0.984 | 0.992 | 0.995
18 | CN(C)CCOC(=O)COc1ccc(Cl)cc1 [Meclofenoxate hydrochloride] | 0.977 | 0.942 | 0.977 | 0.935 | 0.996 | 0.985 | 1.01 | 0.995
19 | CN(C)C/C=C(/c1ccc(Br)cc1)c1cccnc1 [Zimelidine dihydrochloride monohydrate] | 0.996 | 0.999 | 1 | 1.03 | 1.04 | 1.04 | 1.02 | 0.983
20 | Nc1nc(O)c2ncn(CCC(CO)CO)c2n1 [Penciclovir] | 1.01 | 1.01 | 1.06 | 1.02 | 1.02 | 1.03 | 1 | 0.997
21 | CN(c1nccc(=O)[nH]1)C1CCN(c2nc3ccccc3n2Cc2ccc(F)cc2)CC1 [Mizolastine] | 1.02 | 1.04 | 1.02 | 1.01 | 0.929 | 0.921 | 1.01 | 0.906
22 | CC(C)(C)c1ccc(C(O)CCCN2CCC(C(O)(c3ccccc3)c3ccccc3)CC2)cc1 (stereo not given) [Terfenadine] | 1.01 | 0.999 | 0.982 | 1.03 | 0.907 | 0.892 | 1.01 | 0.88
23 | c1coc(CNc2ncnc3[nH]cnc23)c1 [Kinetin] | 1.01 | 1.02 | 1.01 | 0.992 | 1.01 | 1.05 | 1 | 1.01
24 | CC(C)(CO)[C@@H](O)C(=O)NCCCO [(D)-Panthenol] | 0.999 | 1.02 | 0.998 | 0.99 | 0.995 | 0.979 | 1 | 1
25 | C#C[C@]1(O)CC[C@H]2[C@@H]3CCc4cc(OC)ccc4[C@H]3CC[C@@]21C [Mestranol] | 0.987 | 1.01 | 1.01 | 1.01 | 0.968 | 0.96 | 0.999 | 0.988
26 | CC[C@H](C)C(=O)O[C@H]1CCC=C2C=C[C@H](C)[C@H](CC[C@@H]3C[C@@H](O)CC(=O)O3)[C@H]21 [Mevastatin] | 1 | 1.01 | 1.02 | 0.974 | 0.952 | 0.989 | 1.01 | 0.922
27 | CC(=O)Oc1cc(C(C)C)c(OCCN(C)C)cc1C [Moxisylyte hydrochoride] | 0.992 | 0.992 | 0.991 | 0.99 | 0.999 | 1 | 1.01 | 1
28 | Nc1ccc(O)c(C(=O)O)c1 [Mesalamine] | 1.01 | 1.02 | 1.02 | 1.03 | 1 | 1.03 | 0.998 | 1.01
29 | C[C@]12C=CC(=O)C=C1CC[C@@H]1[C@@H]2C(=O)C[C@@]2(C)[C@H]1CC[C@]2(O)C(=O)CO [Prednisone] | 1.01 | 0.994 | 1 | 1.01 | 1.02 | 1.02 | 0.994 | 0.999
30 | CCCCOc1ccc(OCCCN2CCOCC2)cc1 [Pramoxine hydrochloride] | 0.998 | 1.01 | 1 | 0.983 | 1.04 | 1.03 | 1 | 0.988
